Measured values: PubChem BioAssay (NCI)
The panel holds about 79,000 compounds, 15% with a hit somewhere; the sample as a whole holds those more often. Activity calls are given as the source filed them. Rule as the data show it: active = growth inhibition above about 70%; inactive = the rest.

Experiments:
[1] = NCI Yeast Anticancer Drug Screen. Data for the rad52 strain (AID 147);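 also: 0% = growth of vehicle-treated control cultures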; conditions: S. cerevisiae rad52 mutant growth inhibition, stronger effect = higher value
Summary of the method: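 Vehicle-treated cultures served as the reference for growth inhibition of compound-exposed yeast bearing a DNA repair mutation.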

[2] = NCI Yeast Anticancer Drug Screen. Data for the rad50EPP+ strain (AID 151);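 also: 0% = growth of vehicle-treated control cultures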; conditions: S. cerevisiae rad50 mutant strain, stronger effect = higher value
Summary of the method: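 In this screen, rad50EPP+ yeast were exposed to compounds. Growth inhibition was scored against vehicle-treated controls.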

[3] = NCI Yeast Anticancer Drug Screen. Data for the mgt1 strain (AID 153); conditions: S. cerevisiae mgt1 mutant growth inhibition, stronger effect = higher value
Summary of the method: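 mgt1 strain exposed; growth vs vehicle control recorded as inhibition.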

[4] = NCI Yeast Anticancer Drug Screen. Data for the rad50 strain (AID 155);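 also: 0% = growth of vehicle-only cultures of the same strain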; conditions: S. cerevisiae rad50 strain growth inhibition, stronger effect = higher value
Summary of the method: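 Relative growth inhibition (compound vs vehicle) was measured in yeast with a defined repair-gene alteration.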

[5] = NCI Yeast Anticancer Drug Screen. Data for the mec2-1 strain (AID 157); conditions: S. cerevisiae mec2-1 strain, stronger effect = higher value
Summary of the method: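 Vehicle-treated cultures served as reference for growth inhibition of compound-exposed mec2-1 yeast.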

[6] = NCI Yeast Anticancer Drug Screen. Data for the rad14 strain (AID 159);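 also: 0% = growth of vehicle-treated control cultures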; conditions: S. cerevisiae rad14 strain growth inhibition, stronger effect = higher value
Summary of the method: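 Screen for anticancer potential: a yeast strain altered in DNA damage repair is grown with compound, and reduced growth is quantified against vehicle controls.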

[7] = NCI Yeast Anticancer Drug Screen. Data for the sgs1 mgt1 strain (AID 161);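 also: 0% = growth of cultures given vehicle only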; conditions: S. cerevisiae sgs1 mgt1 strain, stronger effect = higher value
Summary of the method: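 Genetically altered yeast, compound exposure, growth inhibition relative to vehicle.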

[8] = NCI Yeast Anticancer Drug Screen. Data for the CLN2oe strain (AID 163);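 also: 0% = growth of vehicle-only control cultures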; conditions: S. cerevisiae CLN2oe strain, stronger effect = higher value
Summary of the method: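 Inhibition relative to vehicle-treated yeast is reported. Cells: strain with genetic alteration in cell-cycle control, grown with compound.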

[9] = NCI Yeast Anticancer Drug Screen. Data for the cln2 rad14 strain (AID 165);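 also: 0% = growth equal to vehicle treated cultures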; conditions: S. cerevisiae cln2 rad14 strain, stronger effect = higher value
Summary of the method: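 Each compound was tested on cln2 rad14 yeast. Inhibition of growth was calculated against vehicle-exposed controls.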

[10] = NCI Yeast Anticancer Drug Screen. Data for the wt2 strain (AID 169);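 also: 0% = growth of vehicle-treated yeast cultures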; conditions: S. cerevisiae wt2 strain growth inhibition, stronger effect = higher value
Summary of the method: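 Inhibition of yeast growth was determined after compound treatment, normalised to controls receiving only vehicle.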

[11] = NCI Yeast Anticancer Drug Screen. Data for the mlh1 strain (AID 171);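 also: 0% = growth of vehicle-treated control cultures of the same strain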; conditions: S. cerevisiae mlh1 strain growth inhibition, stronger effect = higher value
Summary of the method: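 Vehicle-normalised growth inhibition of a repair- or checkpoint-altered yeast strain following compound treatment.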

[12] = NCI Yeast Anticancer Drug Screen. Data for the sgs1 strain (AID 173);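 also: 0% = growth of vehicle-only control cultures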; conditions: S. cerevisiae sgs1 mutant, stronger effect = higher value
Summary of the method: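 Screen format: yeast with repair or checkpoint alterations, compound exposure, growth read relative to vehicle.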

[13] = NCI Yeast Anticancer Drug Screen. Data for the mlh1 rad18 strain (AID 175); conditions: S. cerevisiae mlh1 rad18 strain growth inhibition, stronger effect = higher value
Summary of the method: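 Vehicle-treated cultures served as the reference for growth inhibition in a yeast strain carrying DNA damage repair alterations exposed to each compound.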

[14] = NCI Yeast Anticancer Drug Screen. Data for the rad18 strain (AID 177); conditions: S. cerevisiae rad18 mutant growth inhibition, stronger effect = higher value
Summary of the method: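 Test articles were incubated with altered yeast defective in DNA damage repair. Results are given as inhibition of growth versus vehicle.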

[15] = NCI Yeast Anticancer Drug Screen. Data for the wt1 strain (AID 149);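 also: 0% = growth of vehicle-treated wt1 cultures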; conditions: S. cerevisiae wt1 strain (SPY 50644) growth inhibition, stronger effect = higher value
Summary of the method: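 Using yeast strain wt1, compound-induced growth inhibition was determined against vehicle-treated cultures.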

[16] = NCI Yeast Anticancer Drug Screen. Data for the bub3 strain (AID 167); conditions: S. cerevisiae bub3 mutant strain, stronger effect = higher value
Summary of the method: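 Screening used yeast with an engineered genetic alteration affecting cell cycle control. Compound-exposed cultures were compared with vehicle cultures, and reduced growth was taken as inhibition.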

[17] = at 5.0 µM (retest, dose inferred, filed as 0.5)
[18] = at 50.0 µM (retest, dose inferred, filed as 5.0)

Measured: growth inhibition

CCC(=O)C1=C(O)c2cc(OC)ccc2CC1C(=O)OC (stereo not drawn)
active: [2]; at 33.0 µM 73% | [2]; at 100.0 µM 86% | [4]; [18] 73% | [7]; [18] 89% | [13]; [18] 90%
inactive: [1]; at 1.2 µM -1% | [1]; at 3.7 µM 2% | [1]; at 11.0 µM 7% | [1]; at 33.0 µM 16% | [1]; at 100.0 µM 43% | [2]; at 1.2 µM 2% | [2]; at 3.7 µM 6% | [2]; at 11.0 µM 43% | [3]; at 1.2 µM -2% | [3]; at 3.7 µM -1% | [3]; at 11.0 µM 4% | [3]; at 33.0 µM 10% | [3]; at 100.0 µM 19% | [4]; at 1.2 µM -1% | [4]; at 3.7 µM -1% | [4]; [17] -9% | [4]; at 11.0 µM 6% | [4]; at 33.0 µM 4% | [4]; at 50.0 µM 13.1% | [4]; at 100.0 µM 28% | [5]; at 1.2 µM -1% | [5]; at 3.7 µM -4% | [5]; [17] -5% | [5]; at 11.0 µM -1% | [5]; at 33.0 µM 13% | [5]; [18] -1% | [5]; at 50.0 µM 13.2% | [5]; at 100.0 µM 35% | [6]; at 1.2 µM 2% | [6]; at 3.7 µM 6% | [6]; at 11.0 µM 11% | [6]; at 33.0 µM 19% | [6]; at 100.0 µM 35% | [7]; [17] -3% | [7]; at 50.0 µM 24% | [8]; at 1.2 µM -7% | [8]; at 3.7 µM -8% | [8]; at 11.0 µM 2% | [8]; at 33.0 µM 10% | [8]; at 100.0 µM 21% | [9]; [17] -5% | [9]; [18] 20% | [9]; at 50.0 µM 4.75% | [10]; at 1.2 µM -2% | [10]; at 3.7 µM 3% | [10]; at 11.0 µM 8% | [10]; at 33.0 µM 14% | [10]; at 100.0 µM 30% | [11]; at 1.2 µM -5% | [11]; at 3.7 µM -1% | [11]; at 11.0 µM 2% | [11]; at 33.0 µM 10% | [11]; at 100.0 µM 26% | [12]; at 1.2 µM -1% | [12]; at 3.7 µM -1% | [12]; at 11.0 µM 4% | [12]; at 33.0 µM 18% | [12]; at 100.0 µM 37% | [13]; [17] 16% | [13]; at 50.0 µM 31.4% | [14]; at 1.2 µM -1% | [14]; at 3.7 µM -3% | [14]; at 11.0 µM 2% | [14]; at 33.0 µM 8% | [14]; at 100.0 µM 21%

Cc1cc(C)c2[s+]snc2c1
active: [7]; at 50.0 µM 79% | [13]; at 50.0 µM 76%
inactive: [1]; at 1.2 µM 12% | [1]; at 3.7 µM 7% | [1]; at 11.0 µM 16% | [1]; at 33.0 µM 29% | [1]; at 100.0 µM 54% | [15]; at 1.2 µM -36% | [15]; at 3.7 µM 1% | [15]; at 11.0 µM 1% | [15]; at 33.0 µM 9% | [15]; at 100.0 µM 26% | [3]; at 1.2 µM 1% | [3]; at 3.7 µM 3% | [3]; at 11.0 µM 6% | [3]; at 33.0 µM 12% | [3]; at 100.0 µM 23% | [4]; at 1.2 µM 0% | [4]; at 3.7 µM 1% | [4]; [17] -5% | [4]; at 11.0 µM 3% | [4]; at 33.0 µM 9% | [4]; [18] 23% | [4]; at 50.0 µM 50.5% | [4]; at 100.0 µM 20% | [5]; at 1.2 µM -3% | [5]; at 3.7 µM -5% | [5]; [17] -6% | [5]; at 11.0 µM -3% | [5]; at 33.0 µM 10% | [5]; [18] 68% | [5]; at 50.0 µM 50.2% | [5]; at 100.0 µM 29% | [6]; at 1.2 µM 2% | [6]; at 3.7 µM 4% | [6]; at 11.0 µM 5% | [6]; at 33.0 µM 9% | [6]; at 100.0 µM 21% | [7]; [17] -1% | [7]; [18] 31% | [8]; at 1.2 µM -7% | [8]; at 3.7 µM -7% | [8]; at 11.0 µM -4% | [8]; at 33.0 µM -1% | [8]; at 100.0 µM 17% | [9]; [17] -19% | [9]; [18] 19% | [9]; at 50.0 µM 33.1% | [16]; at 1.2 µM -4% | [16]; at 3.7 µM -4% | [16]; [17] -5% | [16]; at 11.0 µM -5% | [16]; at 33.0 µM 1% | [16]; [18] 61% | [16]; at 50.0 µM 52% | [16]; at 100.0 µM 30% | [10]; at 1.2 µM -2% | [10]; at 3.7 µM 1% | [10]; at 11.0 µM 3% | [10]; at 33.0 µM 7% | [10]; at 100.0 µM 30% | [11]; at 1.2 µM 1% | [11]; at 3.7 µM 1% | [11]; at 11.0 µM 0% | [11]; at 33.0 µM 4% | [11]; at 100.0 µM 19% | [12]; at 1.2 µM 4% | [12]; at 3.7 µM 7% | [12]; at 11.0 µM 8% | [12]; at 33.0 µM 17% | [12]; at 100.0 µM 36% | [13]; [17] 2% | [13]; [18] 34% | [14]; at 1.2 µM 7% | [14]; at 3.7 µM 9% | [14]; at 11.0 µM 6% | [14]; at 33.0 µM 27% | [14]; at 100.0 µM 49%
